This passage reports composite z-score and z-score results from PubChem BioAssay.

Each structure is given as a SMILES string. The source made the active and inactive calls.

Assay [1] concerns PRMT1 (protein arginine N-methyltransferase 1). The experiment in a line: PRMT1 binders on small-molecule microarrays, primary screen, biochemical, small-molecule microarray, 635 nm fluorescence (AID 1088).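 Also: binding of Prmt1 protein to compounds spotted on small-molecule microarray slides.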 The settings on record: small-molecule microarray binding, higher = more signal.
Assay [2] can be described thus: yeast growth modulation, basal conditions, primary screen, YJM789 clinical isolate, OD600, 24 h (AID 1089).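 Also: growth of clinical yeast isolate S. cerevisiae YJM 789 seeded 1000 cells per well; test concentration not given here.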 The settings on record: S. cerevisiae YJM789 growth, higher = more signal, called active from +8 up or from −8 down.
Assay [3] in a line: fission yeast growth modulation, primary screen, strain 972, OD600, 24 h, no modulator (AID 1090).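 Also: basal condition with compound alone and no growth modifier present; test concentration not given here.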 Particulars: S. pombe 972 growth, higher = more signal, called active from +8 up or from −8 down.
Assay [4] is described as follows: S. cerevisiae growth modulation with rapamycin, primary screen, strain BY4716, OD600, 96 h (AID 1091). Also: test concentration not given here. The settings on record: higher = more signal, called active from +8 up or from −8 down.
Assay [5] has as its target Torsin-1A-interacting protein 2 (Homo sapiens) (UniProt Q8NFQ8). The experiment in a line: LULL1 binders on small-molecule microarray, primary screen, cell lysate, human LULL1 lysate, 635/667 nm fluorescence (AID 1092).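 Also: probe is lysate of COS7 cells overexpressing human LULL1; score merges per-feature 667 nm fluorescence with signal-to-noise.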 Particulars: hLULL1 lysate binding, 635 nm fluorescence, higher = more signal.
Assay [6] is described as follows: E. coli growth modulation, two-sided OD650, primary screen, E. coli filamentation project, strain DRC41, 24 h (AID 1093).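 Also: MC1000 strain lacking acrAB efflux and sulA so SOS filamentation is blocked; test concentration not given here.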 Particulars: OD650, 24 h, higher = more signal, called active from +8 up or from −8 down.
Assay [7] can be described thus: small-molecule microarray binders of probe aLefty2, primary screen, biochemical, biotinylated probe, 635/667 nm fluorescence (AID 1094).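 Also: score merges spot fluorescence near 667 nm with spot signal-to-noise ratio.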 Particulars: higher = more signal.
In assay [8] the test system is Noggin (protein binding on small-molecule microarray). The experiment in a line: Noggin binders on small-molecule microarray, primary screen, biochemical, 635/667 nm fluorescence (AID 1095).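 Also: score merges 667 nm feature fluorescence with signal to noise over triplicate slides.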 The settings on record: 635 nm fluorescence, higher = more signal.
The target in assay [9] is Neurogenic locus notch homolog protein 3 (Homo sapiens) (UniProt Q9UM47). The experiment in a line: NOTCH3 binders on small-molecule microarray, primary screen, biochemical, 635/667 nm fluorescence (AID 1096). Particulars: NOTCH3 binding, 635 nm fluorescence, higher = more signal.
A short description of assay [10]: small-molecule microarray binders of probe aEGFR, primary screen, biochemical, biotinylated probe, 635/667 nm fluorescence (AID 1097).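 Also: probe is a biotinylated anti-EGFR antibody binding compounds printed on slides; score combines fluorescence near 667 nm and signal to noise of each spot.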 The settings on record: higher = more signal.
Assay [11] has as its system Plasmodium falciparum Sir2 (PF13_0152, Sir2A). The experiment in a line: pfSir2 binders on small-molecule microarrays, primary screen, biochemical, small-molecule microarray, 635 nm fluorescence (AID 1098).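 Also: score merges spot fluorescence intensity with its signal-to-noise ratio.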 The settings on record: small-molecule microarray binding, fluorescence 635 nm; higher = more signal.
Assay [12] in a line: small-molecule microarray binders of probe aDKK1, primary screen, biochemical, biotinylated probe, 635/667 nm fluorescence (AID 1099).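 Also: score merges 667nm spot fluorescence with signal to noise across triplicate slides; reference of the scale not given here.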 The settings on record: higher = more signal.
Assay [13] is described as follows: small-molecule microarray binders of probe aCHRDL2, primary screen, biochemical, biotinylated probe, 635/667 nm fluorescence (AID 1100). Particulars: higher = more signal.
Assay [14] can be described thus: splicing luciferase reporter signal modulators, primary screen, spliceosome inhibition project, cell-based, HEK293, splice +/- reporter (AID 1101).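 Also: HEK293 cells carrying a splicing-competent luciferase reporter gene; test concentration not given here.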 The settings on record: luminescence, 24 h, higher = more signal, called active from +8 up or from −8 down. On the technique in general: Reporter assays use an easily measured gene product as a stand-in for the process of interest.

Assay [15] concerns the target Fibroblast growth factor 10 (Homo sapiens) (UniProt O15520). The experiment in a line: FGF10 binders on small-molecule microarrays, primary screen, biochemical, small-molecule microarray, 635 nm fluorescence (AID 1102). The settings on record: FGF10 binding, fluorescence 635 nm, higher = more signal.
Assay [16] has as its system glycogen synthase kinase-3 (GSK3A per assay name; protocol says GSK3B). The experiment in a line: GSK3 binders on small-molecule microarrays, primary screen, biochemical, small-molecule microarray, 635 nm fluorescence, GSK3A (AID 1103). Also: the record names both GSK3A and GSK3B. Particulars: small-molecule microarray binding, fluorescence 635 nm; higher = more signal.
Assay [17] concerns the target Epidermal growth factor receptor (Homo sapiens) (UniProt P00533). The experiment in a line: EGFR binders on small-molecule microarrays, primary screen, biochemical, small-molecule microarray, 635 nm fluorescence (AID 1104).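 Also: score merges 667 nm emission intensity with spot signal to noise over triplicate slides.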 The settings on record: EGFR binding, higher = more signal.
The target of assay [18] is Follistatin-related protein 3 (Homo sapiens) (UniProt O95633). The experiment in a line: FSTL3 binders on small-molecule microarrays, primary screen, biochemical, small-molecule microarray, 635 nm fluorescence (AID 1105).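 Also: score merges emission near 667 nm and signal to noise per printed spot across three slides.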 The settings on record: FSTL3 binding, higher = more signal.
The target in assay [19] is Dickkopf-related protein 1 (Homo sapiens) (UniProt O94907). The experiment in a line: DKK1 binders on small-molecule microarrays, primary screen, biochemical, small-molecule microarray, 635 nm fluorescence scan (AID 1106).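 Also: score merges emission near 667 nm with signal to noise over three replicate slides.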 The settings on record: DKK1 binding, higher = more signal.
The test system of assay [20] is Inhibin beta A chain (activin A). The experiment in a line: INHBA (activin A) binders on microarrays, primary screen, biochemical, small-molecule microarray, 635 nm fluorescence scan (AID 1107).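 Also: mouse activin A protein probed at 4.33 µg/mL on printed slides; score merges bound-protein fluorescence near 667 nm with spot signal-to-noise.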 Particulars: small-molecule microarray binding, higher = more signal.

Fibroblast growth factor 10 (Homo sapiens), sequence (O15520 whole entry, looked up): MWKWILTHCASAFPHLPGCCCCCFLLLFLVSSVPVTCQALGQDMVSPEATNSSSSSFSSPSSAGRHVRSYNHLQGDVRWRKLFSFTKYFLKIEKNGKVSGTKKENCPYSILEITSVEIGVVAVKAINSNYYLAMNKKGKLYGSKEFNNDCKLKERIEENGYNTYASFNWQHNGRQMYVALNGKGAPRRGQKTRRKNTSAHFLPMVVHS
Neurogenic locus notch homolog protein 3 (Homo sapiens), sequence (Q9UM47 whole entry, looked up): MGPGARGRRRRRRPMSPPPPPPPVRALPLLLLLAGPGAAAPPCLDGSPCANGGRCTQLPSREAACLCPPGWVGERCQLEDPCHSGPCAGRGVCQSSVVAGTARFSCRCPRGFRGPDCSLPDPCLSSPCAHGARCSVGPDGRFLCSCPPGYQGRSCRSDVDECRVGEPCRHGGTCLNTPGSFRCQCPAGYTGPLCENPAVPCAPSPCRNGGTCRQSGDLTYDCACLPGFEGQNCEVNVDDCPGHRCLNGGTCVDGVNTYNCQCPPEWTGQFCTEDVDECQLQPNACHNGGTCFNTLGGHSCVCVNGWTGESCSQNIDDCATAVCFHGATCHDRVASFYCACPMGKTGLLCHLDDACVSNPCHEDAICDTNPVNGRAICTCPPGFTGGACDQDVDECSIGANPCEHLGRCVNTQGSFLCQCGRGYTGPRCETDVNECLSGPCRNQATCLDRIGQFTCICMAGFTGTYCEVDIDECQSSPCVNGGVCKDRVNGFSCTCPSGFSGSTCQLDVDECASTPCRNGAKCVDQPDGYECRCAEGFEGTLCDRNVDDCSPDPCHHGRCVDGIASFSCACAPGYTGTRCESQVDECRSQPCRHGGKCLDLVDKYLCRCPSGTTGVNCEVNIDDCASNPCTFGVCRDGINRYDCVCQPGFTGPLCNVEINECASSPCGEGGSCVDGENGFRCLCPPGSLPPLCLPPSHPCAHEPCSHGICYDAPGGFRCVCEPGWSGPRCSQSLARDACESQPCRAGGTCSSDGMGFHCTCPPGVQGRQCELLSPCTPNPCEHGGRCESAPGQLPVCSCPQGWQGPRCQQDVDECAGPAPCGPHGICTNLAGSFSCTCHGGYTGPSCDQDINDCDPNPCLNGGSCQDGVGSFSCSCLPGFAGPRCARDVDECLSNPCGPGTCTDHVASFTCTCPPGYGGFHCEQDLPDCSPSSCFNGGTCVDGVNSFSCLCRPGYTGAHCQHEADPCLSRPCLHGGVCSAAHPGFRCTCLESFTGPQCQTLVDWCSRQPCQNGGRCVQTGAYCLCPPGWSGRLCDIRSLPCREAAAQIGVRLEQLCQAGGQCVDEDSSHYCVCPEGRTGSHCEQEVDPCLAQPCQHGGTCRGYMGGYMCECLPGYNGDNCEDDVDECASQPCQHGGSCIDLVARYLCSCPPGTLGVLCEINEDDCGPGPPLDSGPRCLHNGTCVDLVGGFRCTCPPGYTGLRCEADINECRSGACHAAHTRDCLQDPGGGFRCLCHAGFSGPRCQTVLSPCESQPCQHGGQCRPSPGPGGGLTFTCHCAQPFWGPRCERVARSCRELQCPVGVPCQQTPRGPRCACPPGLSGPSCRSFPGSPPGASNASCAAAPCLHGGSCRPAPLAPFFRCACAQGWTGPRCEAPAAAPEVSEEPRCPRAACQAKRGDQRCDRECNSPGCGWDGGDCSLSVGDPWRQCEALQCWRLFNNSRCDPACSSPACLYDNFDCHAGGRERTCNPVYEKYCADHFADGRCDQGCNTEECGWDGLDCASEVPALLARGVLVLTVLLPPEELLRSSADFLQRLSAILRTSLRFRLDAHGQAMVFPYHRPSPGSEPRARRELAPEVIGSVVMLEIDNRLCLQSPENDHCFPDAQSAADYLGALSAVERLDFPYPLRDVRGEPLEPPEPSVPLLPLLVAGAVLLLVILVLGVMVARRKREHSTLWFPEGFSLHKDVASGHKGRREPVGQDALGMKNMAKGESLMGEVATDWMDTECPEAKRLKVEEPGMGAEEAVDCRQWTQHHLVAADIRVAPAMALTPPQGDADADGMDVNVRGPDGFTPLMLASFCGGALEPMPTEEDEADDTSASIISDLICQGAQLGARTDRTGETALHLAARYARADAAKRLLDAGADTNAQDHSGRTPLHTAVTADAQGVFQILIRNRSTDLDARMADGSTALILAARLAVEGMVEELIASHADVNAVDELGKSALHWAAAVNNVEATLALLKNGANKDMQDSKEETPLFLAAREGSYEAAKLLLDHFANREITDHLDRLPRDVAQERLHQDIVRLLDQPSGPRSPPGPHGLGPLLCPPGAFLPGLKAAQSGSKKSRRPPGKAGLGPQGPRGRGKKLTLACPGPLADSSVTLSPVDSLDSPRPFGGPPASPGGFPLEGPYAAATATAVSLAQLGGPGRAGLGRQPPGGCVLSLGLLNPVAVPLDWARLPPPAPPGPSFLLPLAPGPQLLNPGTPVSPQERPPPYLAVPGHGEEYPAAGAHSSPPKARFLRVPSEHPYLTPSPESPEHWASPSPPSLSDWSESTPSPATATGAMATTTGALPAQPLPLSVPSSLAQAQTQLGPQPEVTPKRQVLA
Dickkopf-related protein 1 (Homo sapiens), sequence (O94907 whole entry, looked up): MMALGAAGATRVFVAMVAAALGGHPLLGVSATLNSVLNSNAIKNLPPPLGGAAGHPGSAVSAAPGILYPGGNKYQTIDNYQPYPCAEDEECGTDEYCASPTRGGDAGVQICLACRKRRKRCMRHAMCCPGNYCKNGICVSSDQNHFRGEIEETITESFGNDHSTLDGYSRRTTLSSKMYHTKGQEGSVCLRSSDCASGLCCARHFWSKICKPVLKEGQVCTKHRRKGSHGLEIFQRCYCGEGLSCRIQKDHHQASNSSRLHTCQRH
Torsin-1A-interacting protein 2 (Homo sapiens), sequence (Q8NFQ8 whole entry, looked up): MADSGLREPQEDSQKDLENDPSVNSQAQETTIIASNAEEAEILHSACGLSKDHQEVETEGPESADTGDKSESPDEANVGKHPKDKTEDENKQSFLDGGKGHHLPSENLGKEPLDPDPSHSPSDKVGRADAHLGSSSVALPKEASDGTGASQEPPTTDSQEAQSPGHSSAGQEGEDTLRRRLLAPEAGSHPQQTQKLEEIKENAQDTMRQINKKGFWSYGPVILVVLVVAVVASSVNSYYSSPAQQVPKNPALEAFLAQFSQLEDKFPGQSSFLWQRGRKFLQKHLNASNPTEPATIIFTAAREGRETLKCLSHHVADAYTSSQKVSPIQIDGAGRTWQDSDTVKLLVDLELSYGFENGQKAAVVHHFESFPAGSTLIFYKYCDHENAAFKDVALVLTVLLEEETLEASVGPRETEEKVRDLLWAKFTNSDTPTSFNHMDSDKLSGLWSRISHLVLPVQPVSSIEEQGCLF
Epidermal growth factor receptor (Homo sapiens), sequence (P00533 whole entry, looked up): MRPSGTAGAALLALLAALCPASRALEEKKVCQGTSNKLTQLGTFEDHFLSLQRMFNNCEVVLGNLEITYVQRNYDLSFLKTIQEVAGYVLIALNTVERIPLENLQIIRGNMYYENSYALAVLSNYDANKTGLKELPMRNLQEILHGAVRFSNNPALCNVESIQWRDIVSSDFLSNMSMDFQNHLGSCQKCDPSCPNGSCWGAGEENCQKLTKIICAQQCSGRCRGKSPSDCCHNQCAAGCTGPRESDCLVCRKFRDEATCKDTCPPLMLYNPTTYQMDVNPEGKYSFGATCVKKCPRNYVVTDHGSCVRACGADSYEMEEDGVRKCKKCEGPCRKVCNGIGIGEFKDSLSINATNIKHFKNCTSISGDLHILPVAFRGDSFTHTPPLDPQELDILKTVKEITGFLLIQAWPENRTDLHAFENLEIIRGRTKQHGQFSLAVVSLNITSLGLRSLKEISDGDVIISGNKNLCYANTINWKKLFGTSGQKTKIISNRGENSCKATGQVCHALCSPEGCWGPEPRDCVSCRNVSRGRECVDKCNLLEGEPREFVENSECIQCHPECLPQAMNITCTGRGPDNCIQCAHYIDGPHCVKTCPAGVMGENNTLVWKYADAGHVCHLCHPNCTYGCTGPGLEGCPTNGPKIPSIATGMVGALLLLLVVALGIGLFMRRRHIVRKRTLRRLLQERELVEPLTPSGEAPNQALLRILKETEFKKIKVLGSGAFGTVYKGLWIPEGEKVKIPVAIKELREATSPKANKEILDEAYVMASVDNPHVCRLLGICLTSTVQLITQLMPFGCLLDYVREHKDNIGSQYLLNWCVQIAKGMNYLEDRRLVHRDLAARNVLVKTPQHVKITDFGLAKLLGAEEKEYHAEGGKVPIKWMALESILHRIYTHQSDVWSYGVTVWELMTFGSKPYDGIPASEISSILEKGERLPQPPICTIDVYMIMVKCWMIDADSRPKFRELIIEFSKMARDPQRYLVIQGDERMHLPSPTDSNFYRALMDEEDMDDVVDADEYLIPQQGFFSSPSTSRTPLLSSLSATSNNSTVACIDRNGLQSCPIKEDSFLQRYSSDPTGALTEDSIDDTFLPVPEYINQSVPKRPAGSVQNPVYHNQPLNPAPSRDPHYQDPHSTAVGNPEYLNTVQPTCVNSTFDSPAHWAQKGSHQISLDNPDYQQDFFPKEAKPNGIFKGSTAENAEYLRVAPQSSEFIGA
Follistatin-related protein 3 (Homo sapiens), sequence (O95633 whole entry, looked up): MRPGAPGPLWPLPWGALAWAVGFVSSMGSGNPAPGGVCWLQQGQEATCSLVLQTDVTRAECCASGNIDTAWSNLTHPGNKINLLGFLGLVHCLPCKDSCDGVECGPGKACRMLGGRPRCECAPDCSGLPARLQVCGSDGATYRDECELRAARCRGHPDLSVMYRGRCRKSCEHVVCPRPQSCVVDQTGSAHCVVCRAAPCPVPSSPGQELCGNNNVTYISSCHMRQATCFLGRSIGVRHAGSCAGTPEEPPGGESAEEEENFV

Consider `C=C[C@@H](COC(C)=O)N(C(=O)OC(C)(C)C)S(=O)(=O)c1ccc(Br)cc1`, for which the composite z-score in assay [1] turned out to be 0.832; in [5], 0.519; in [7] it was 0.132; in assay [8], 0.841; in assay [9], 0.782; in assay [10], 0.0709. Further, the composite z-score was 0.732 in [11]; 0.311 in assay [12]; -0.152 in assay [13]; 1.18 in assay [15]; 1.23 in assay [16]; 0.837 in assay [17]. In addition, the composite z-score was determined as 1.45 in [18], 2.14 in assay [19] and 0.824 in assay [20]. The z-score in assay [2] was -0.152 (inactive); in [3] it was -1.54 (inactive); in [4], -0.666 (inactive); in [6] it was 0.411 (inactive); in assay [14], 0.446 (inactive).
In the case of `CCCCCCCCCCC(O)C1C=CC2C(=O)N(C)C(=O)C2N1Nc1ccc([N+](=O)[O-])cc1[N+](=O)[O-]` (stereo not given), the composite z-score is 0.195 in assay [1]; 3.02 in assay [5]; 0.379 in assay [7]; -0.894 in assay [8]; 1.1 in assay [9]; 0.153 in assay [10]. Further, the composite z-score was 0.781 in assay [11]; 0.899 in assay [12]; 0.905 in assay [13]; 0.141 in assay [15]; 0.461 in [16]; -0.497 in [17]. Also, the composite z-score in assay [18] is 0.323; in assay [19], -0.57; in assay [20], 0.894. Moreover, the z-score is 0.766 (inactive) in assay [2]; 0.637 (inactive) in assay [3]; 1.35 (inactive) in assay [4]; -1.68 (inactive) in assay [6]; 1.62 (inactive) in assay [14].
For the molecule `C=CCOC(=O)[C@H]1[C@@H]2C(=O)O[C@@H](c3ccccc3)[C@@H](c3ccccc3)N2[C@@H](c2ccc(OCCOC(=O)[C@@H]3C[C@@H]4C(=O)N5CCC[C@H]5C(=O)N4[C@@H]3c3ccc(O)cc3)cc2)[C@]12C(=O)Nc1ccc(I)cc12`, the composite z-score is 1.42 in [1]; 1.03 in [5]; -0.138 in assay [7]; 0.674 in [8]; 0.169 in [9]; -0.194 in [10]. The composite z-score in [11] is 0.637; in [12] it was -0.102; in [13], 0.357; in assay [15], 0.53; in [16], 0.195; in assay [17], 0.482. In addition, the composite z-score in [18] is 0.594; in assay [19] it was 1.39; in assay [20], 0.372. The z-score is 0.882 (inactive) in [2]; 0.25 (inactive) in assay [3]; 2.77 (inactive) in assay [4]; -0.333 (inactive) in assay [6]; 0.431 (inactive) in assay [14].
For `O=C1NC(=O)C2C1C=CC(C(O)c1cccc3ccccc13)N2Nc1ccc(Cl)cc1Cl` (stereo not given), the composite z-score was 0.811 in assay [1]; 3.04 in assay [5]; 0.162 in assay [7]; -0.339 in [8]; 1.04 in [9]; 0.131 in assay [10]. For the same molecule, the composite z-score in [11] is 0.477; in assay [12] it was 0.911; in assay [13], 1.16; in assay [15], 0.46; in [16], 0.267; in [17], -0.459. The composite z-score is 0.0589 in assay [18], -1.03 in assay [19] and 1.01 in [20]. Also, the z-score was -1.94 (inactive) in assay [2]; -0.615 (inactive) in assay [3]; 2.56 (inactive) in assay [4]; -1.43 (inactive) in assay [6]; 1.02 (inactive) in assay [14].
For the molecule `COC1OC[C@]2(C)[C@H]3C4=C(CN2C(=O)OC(C)(C)C)[C@H](C)C(CO)C(CO)C4CC[C@@H]13` (stereo not given in full), the composite z-score in assay [1] was 1.18; in assay [5] it was 3.44; in assay [7], 0.858; in assay [8] it was -0.05; in assay [9] it was 0.96; in [10], 0.187. The composite z-score in assay [11] worked out at 0.422; in assay [12], 1.39; in [13], 1.52; in [15], 0.513; in [16], 1.18; in assay [17], 0.0188. In addition, the composite z-score in assay [18] is 0.823; in assay [19] it was -0.362; in [20] it was 1.17. For the same molecule, the z-score in assay [2] is 0.58 (inactive); in [3], 1.22 (inactive); in [4] it was 0.867 (inactive); in assay [6], -0.172 (inactive); in assay [14] it was 2.09 (inactive).
